TSHR antag = blocks TSH signaling through the human TSH receptor. TSHR-expressing cells, TSH-stimulated cAMP HTRF, 2 h; hits give low values. AID 504810. P16473. hit rate 0.2% among 330,000. activity change, negative = inhibition, % at 11.5 µM;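 active = activity change below a set negative limit, meaning inhibition stronger than a set level, cut at about -70% in these data; inconclusive = activity change between two set negative limits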; also: % is scaled to controls: 0 for no effect and ±100 for the full control effect
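TSHR-expressing cells, 200/well, pre-treated with compound, then stimulated with EC80 TSH (4nM final) for 2 hours at 37 deg C. cAMP measured by competitive HTRF: anti-cAMP cryptate antibody in lysis buffer plus cAMP-d2, read after 30 minutes at room temperature.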
PTHR1 agonist = activates the human parathyroid hormone receptor PTHR1; Q03431; HEK293 GP2 PTHR1 cells, GloSensor cAMP luminescence, 1 h; Potency, µM (top dose mostly 115 µM), for the others: at the top dose activation, usual class: activators; hit rate 0.075% among 410,000; AID 743266; also: potency is read from the fitted curve at half-maximal effect; nearly all actives have a fitted effect of over 55% in size
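HEK-293-derived GP2 cells expressing PTHR1 and a GloSensor cAMP reporter, 3,000/well, plated overnight, given luciferin plus IBMX (each 0.5 mM as added) for 1 h at 37 °C, then compound for 1 h at 37 °C. Luminescence was read after 15 min at room temperature.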
TCR activator = T cell receptor activation | Potency, µM (doses to about 9.22 µM), without a hit: top-dose activation of IL-2 secretion, hits mostly activators | primary human leukocytes, anti-CD3, IL-2 HTRF, 48 h | 330,000 tested, under 10 active; also: % of control where 0% means no effect
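HTRF read-out of IL-2 secretion: europium cryptate donor excited at 320nm, d2 acceptor emission at 665nm. Cells were primary human leukocytes incubated 48 hr with compounds and a-CD3 beads, supplying TCR signal only.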
RXFP1 antag = antagonists of human relaxin receptor RXFP1; hit rate 0.59% among 350,000; Q9HBX9; HEK293-RXFP1, relaxin-stimulated cAMP HTRF, 30 min; hits give low values; activity change, negative = inhibition, % at 57.5 µM;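 active = activity change of -60% or lower, but not beyond a set lower limit; inconclusive = change between -60% and -40%, or beyond the set limit; inactive = change above -40%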; also: % is scaled to controls: 0 for no effect and ±100 for the full control effect
RXFP1 ag = activates the human relaxin receptor RXFP1; Q9HBX9; HEK293T-RXFP1 cAMP TR-FRET, 30 min; response scale: percent of porcine relaxin response, buffer zero; Potency, µM (doses to about 57.5 µM), for inactives: at the highest dose activation, hits mostly activators; hit rate 0.3% among 370,000; AID 2676; also: potency is read from the fitted curve at half-maximal effect; % is scaled to controls: 0 for no effect and ±100 for the full control effect; nearly all actives have a fitted effect of over 60% in size
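cAMP rise read by TR-FRET after 30 min, 37C compound exposure (up to 58 uM) in RXFP1-transfected HEK293 cells with Ro 20174 present. EC50 from Hill-equation fits, with 29 nM porcine relaxin as 100% and buffer as basal.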
NPSR antagonist = antagonists of human neuropeptide S receptor cAMP signaling | CHO-NPSR cells, cAMP TR-FRET, antagonist mode | Potency, µM (top dose mostly 38.3 µM), for the others: top-dose activity change, negative = inhibition, usual class: inhibitors | AID 1461 | Q6W5P4 | hit rate 1% among 220,000; also: potency is read from the fitted curve at half-maximal effect; % is scaled to controls: 0 for no effect and ±100 for the full control effect; nearly all actives have a fitted effect of over 50% in size
* = called active by the depositor; [ ] = dose if it differs, or a comment. The entries come from a sample that favours hits as a whole. Unless noted, calls follow the shape of the dose curve; as a rule, active = well fitted curve in the direction sought with a large enough effect; inconclusive = small, poorly fitted or top-dose-only effect, or another doubt; inactive = no such curve, though single readings can be large; an effect the other way counts as inactive or inconclusive.

`Cc1cc(Cl)ccc1OCC(=O)N(Cc1ccco1)Cc1ccccc1F` gave PTHR1 agonist -11%, RXFP1 antag -61* and RXFP1 ag 0%.
CCOC(=O)c1c(NC(=O)CSc2nc(C)cc(C)c2C#N)sc(C(C)=O)c1C was read as TSHR antag 15, PTHR1 agonist -1%, TCR activator -28%, RXFP1 antag -9, RXFP1 ag 18µM* and NPSR antagonist inconclusive.
Screening O=C(CCCn1c(=S)[nH]c2cc3c(cc2c1=O)OCO3)NCc1ccccc1Cl returned TSHR antag 0, PTHR1 agonist -2%, TCR activator 2%, RXFP1 antag -108* and RXFP1 ag inconclusive.
Screening CC(C)OP(=O)(CP(=O)(OC(C)C)OC(C)C)OC(C)C returned RXFP1 antag -13.
`Cc1cc(C)c2cc(C#N)c(SCC(=O)NCc3ccco3)nc2c1` gave TSHR antag 3, PTHR1 agonist -6%, TCR activator 1%, RXFP1 antag -10, RXFP1 ag 4% and NPSR antagonist 0%[46.1 µM].
CSc1ccc(CCNC(=O)CCCn2c(=O)c3cccn3c3ccccc32)cc1 was read as PTHR1 agonist -33%, RXFP1 antag -75* and RXFP1 ag 4%.
O=C(Oc1ccc(F)cc1)c1nc(SCc2ccc(F)cc2)ncc1Cl was read as PTHR1 agonist 16%, RXFP1 antag -2 and RXFP1 ag 0%.
`Cc1cc(C)c(Nc2cc(S(=O)(=O)O)c(N)c3c2C(=O)c2ccccc2C3=O)c(C)c1` gave TSHR antag -27, PTHR1 agonist -35%, TCR activator 10%, RXFP1 antag -29, RXFP1 ag -11% and NPSR antagonist 5µM*.
`CCOC(=O)c1c(-c2ccccc2Cl)csc1NC(=O)CSc1nc(C)cc(=O)[nH]1` gave TSHR antag -25, PTHR1 agonist -6%, TCR activator 1%[46.1 µM], RXFP1 antag -80*, RXFP1 ag 1% and NPSR antagonist -19%.
For COc1ccc(C(=O)C2CCCN(Cc3cnc(N4CCOCC4)s3)C2)cc1F (centres undefined) the results were TSHR antag -8, PTHR1 agonist -30%, TCR activator -6%, RXFP1 antag -20, RXFP1 ag 0% and NPSR antagonist -3%.
For Cc1nnc(N/N=C/c2cc([N+](=O)[O-])c(N3CCC(C)CC3)cc2N2CCC(C)CC2)n1N the results were TSHR antag 32, PTHR1 agonist 28µM*, TCR activator -2%, RXFP1 antag 44, RXFP1 ag 0% and NPSR antagonist 10µM*.
`CCCCCCCCCCCCCCCCCCN(C)C` gave RXFP1 antag 22.
Cc1cc(C)nc(SCC(=O)NC2CCCCC2C)n1 (centres undefined) was read as TSHR antag 1, PTHR1 agonist 12%, TCR activator -7%, RXFP1 antag -61* and RXFP1 ag 0%.
Cc1nnc(Sc2cc(NCCCO)c([N+](=O)[O-])c3nonc23)s1 was read as TSHR antag -86*, PTHR1 agonist -78%, TCR activator -13%, RXFP1 antag -68*, RXFP1 ag 25% and NPSR antagonist inconclusive.
`CCCCN1C(=O)C(O)(c2c(C)[nH]c3ccccc23)c2cc(Br)ccc21` (centres undefined) gave PTHR1 agonist -25%, RXFP1 antag -103* and RXFP1 ag 0%.
For CCOCCn1c(C2CCN(CCc3ccc(C(C)(C)C(=O)O)cc3)CC2)nc2ccccc21 the results were RXFP1 antag -2.

Screening data (PubChem)
